Source: PubChem BioAssay (Tox21)
Inconclusive results are not listed. Activity calls are given as the source filed them. Unless noted, calls come from the whole dose curve; as a rule, active = well fitted curve in the direction sought with a large enough effect in the repeat runs; inconclusive = weak or mixed curves; inactive = no such curve, though single readings can be large; an effect the other way counts as inactive or inconclusive.

How the values were obtained:
[1] = qHTS assay to identify aromatase inhibitors - cell viability counter screen (AID 743084);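 note: cells stimulated with testosterone during compound exposure; nearly all actives have a fitted effect of over 55% in size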
[2] = target: Aryl hydrocarbon receptor (Homo sapiens) (UniProt P35869); experiment: qHTS assay to identify small molecule that activate the aryl hydrocarbon receptor (AhR) signaling pathway (AID 743085);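 note: HG2L7.5c1 human HepG2 liver cells with stably integrated DRE-driven firefly reporter; series mostly up to about 70 µM; nearly all actives have a fitted effect of over 15% in size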
Aryl hydrocarbon receptor (Homo sapiens), sequence (P35869 whole entry, looked up): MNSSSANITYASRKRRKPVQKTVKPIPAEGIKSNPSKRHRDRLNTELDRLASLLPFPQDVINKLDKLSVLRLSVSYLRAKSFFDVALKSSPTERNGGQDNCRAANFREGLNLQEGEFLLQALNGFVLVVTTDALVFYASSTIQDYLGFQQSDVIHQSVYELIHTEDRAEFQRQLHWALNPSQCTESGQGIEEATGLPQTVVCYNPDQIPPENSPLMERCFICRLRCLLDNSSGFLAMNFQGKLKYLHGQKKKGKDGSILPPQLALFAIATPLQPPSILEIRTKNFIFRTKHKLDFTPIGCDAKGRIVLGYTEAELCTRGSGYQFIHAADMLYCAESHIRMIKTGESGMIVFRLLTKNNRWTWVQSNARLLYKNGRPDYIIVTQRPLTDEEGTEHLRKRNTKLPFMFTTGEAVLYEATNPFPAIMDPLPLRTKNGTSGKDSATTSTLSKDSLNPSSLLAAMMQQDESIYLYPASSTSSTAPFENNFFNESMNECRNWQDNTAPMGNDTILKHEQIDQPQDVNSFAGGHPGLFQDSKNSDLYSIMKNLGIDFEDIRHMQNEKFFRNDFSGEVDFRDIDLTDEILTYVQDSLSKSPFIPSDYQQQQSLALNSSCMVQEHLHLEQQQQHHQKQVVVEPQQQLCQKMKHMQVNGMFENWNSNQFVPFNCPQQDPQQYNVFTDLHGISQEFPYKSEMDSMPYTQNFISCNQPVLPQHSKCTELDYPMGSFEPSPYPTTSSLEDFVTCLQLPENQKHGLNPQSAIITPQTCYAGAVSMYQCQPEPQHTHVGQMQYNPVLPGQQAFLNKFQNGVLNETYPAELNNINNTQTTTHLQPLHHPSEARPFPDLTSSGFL
How it was run: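 Steps: seed HepG2-AhR-luc cells; allow 5 h at 37C; pin-transfer test compound or vehicle; incubate 24 h at 37C; add viability dye (30 min, 37C) and read fluorescence; add luciferase substrate (30 min, RT) and read luminescence.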

[3] = qHTS assay to identify small molecule that activate the aryl hydrocarbon receptor (AhR) signaling pathway - cell viability counter screen (AID 743086);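 note: HepG2 liver cells carrying the AhR DRE luciferase reporter; series mostly up to about 70 µM; nearly all actives have a fitted effect of over 45% in size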
How it was run: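 Cytotoxicity counter screen: CellTiter-Fluor signal (30 min, 37 C) in 4000 HepG2 cells/well carrying the DRE-luciferase reporter, following 24 h compound exposure at 37 C.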

[4] = target: Peroxisome proliferator-activated receptor gamma (Homo sapiens) (UniProt P37231); experiment: qHTS assay to identify small molecule antagonists of the peroxisome proliferator-activated receptor gamma (PPARg) signaling pathway (AID 743191; calls by dose curve; note: series mostly up to about 63 µM; nearly all actives have a fitted effect of over 30% in size)
Peroxisome proliferator-activated receptor gamma (Homo sapiens), sequence (P37231 whole entry, looked up): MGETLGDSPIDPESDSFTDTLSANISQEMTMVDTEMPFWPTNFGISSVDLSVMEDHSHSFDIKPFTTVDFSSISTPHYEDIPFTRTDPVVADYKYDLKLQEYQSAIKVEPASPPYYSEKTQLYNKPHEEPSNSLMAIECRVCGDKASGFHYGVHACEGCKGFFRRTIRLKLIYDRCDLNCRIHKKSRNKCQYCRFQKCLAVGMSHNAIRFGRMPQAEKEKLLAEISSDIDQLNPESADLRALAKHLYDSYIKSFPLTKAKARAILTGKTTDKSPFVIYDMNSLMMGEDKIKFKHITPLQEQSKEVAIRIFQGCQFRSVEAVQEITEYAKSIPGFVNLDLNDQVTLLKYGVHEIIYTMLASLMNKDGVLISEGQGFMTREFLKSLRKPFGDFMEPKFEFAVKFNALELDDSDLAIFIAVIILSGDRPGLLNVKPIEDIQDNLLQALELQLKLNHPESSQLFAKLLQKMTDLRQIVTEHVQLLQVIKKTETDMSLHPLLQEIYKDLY
How it was run: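 Beta-lactamase reporter under UAS control in HEK293H PPARg-bla cells; compound treatment 17 h at 37C. Read-out: fluorescence intensity after 1 h room-temperature incubation with LiveBLAzer B/G FRET substrate.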

[5] = qHTS assay to identify small molecule antagonists of the peroxisome proliferator-activated receptor gamma (PPARg) signaling pathway - cell viability counter screen (AID 743194); details: Potency: co-treated with 50 nM rosiglitazone unless noted; note: nearly all actives have a fitted effect of over 55% in size
How it was run: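 Viability was measured as CellTiter-Glo luminescence in GeneBLAzer PPARg UAS-bla HEK293H cells. These cells had been exposed 17 h at 37 C to compounds together with rosiglitazone at 50 nM final, with the beta-lactamase readout taken in the same wells.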

[6] = qHTS assay for small molecule agonists of the antioxidant response element (ARE) signaling pathway (AID 743202; active = well fitted activation curve with a large enough effect in the signal ratio in the repeat runs, not every such curve was filed as active; the % refers to the signal ratio)
How it was run: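 Beta-lactamase reporter activity, read as fluorescence intensity, reflects ARE/Nrf2 pathway induction in HepG2 cells after 16 h compound exposure at 37 C; substrate loading was 2 h at room temperature.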

[7] = qHTS assay for small molecule agonists of the antioxidant response element (ARE) signaling pathway - cell viability counter screen (AID 743203; calls by dose curve; note: nearly all actives have a fitted effect of over 55% in size)
How it was run: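 Viability counter screen: CellTiter-Glo luminescence, read after 30 min at room temperature, in ARE-bla HepG2 wells. Compound exposure lasted 16 h at 37C/5% CO2, following a 5 h pre-incubation of the cells after plating.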

[8] = qHTS assay for small molecule activators of the heat shock response signaling pathway - cell viability counter screen (AID 743209); note: nearly all actives have a fitted effect of over 50% in size
How it was run: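 Cytotoxicity counter screen run in the same wells as the heat-shock bla reporter assay: HeLa HSE-bla cells, 5 h compound exposure at 37 C, viability read by CellTiter-Glo luminescence.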

[9] = qHTS assay for small molecule activators of the heat shock response signaling pathway (AID 743210; active = well fitted activation curve with a large enough effect in the signal ratio in the repeat runs, with a control signal flat, not every such curve was filed as active; the % refers to the signal ratio;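 note: HeLa cells with beta-lactamase reporter driven by heat shock elements; series mostly up to about 63 µM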)
How it was run: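 Fluorescence from a cleaved B/G FRET substrate (2.5 h, room temp) reports HSE-driven beta-lactamase in HeLa cells treated 5 h at 37 C with DMSO-dissolved compounds.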

[10] = qHTS assay to identify small molecule agonists of the peroxisome proliferator-activated receptor delta (PPARd) signaling pathway - cell viability counter screen (AID 743211); note: nearly all actives have a fitted effect of over 55% in size
How it was run: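 Viability of GeneBLAzer PPARd UAS-bla HEK293H cells was assessed after 17 h compound incubation at 37C, using CellTiter-Glo reagent added after the reporter read and luminescence recorded 30 min later.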

[11] = qHTS assay to identify small molecule antagonists of the peroxisome proliferator-activated receptor delta (PPARd) signaling pathway - cell viability counter screen (AID 743213); note: nearly all actives have a fitted effect of over 50% in size
How it was run: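 HEK293H cells with the PPARd UAS-bla reporter, co-treated 17 h at 37 C with compounds and L165041 (300 nM final), were lysed with CellTiter-Glo. Luminescence indicated viable cell content.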

[12] = qHTS assay to identify small molecule agonists of the farnesoid-X-receptor (FXR) signaling pathway - cell viability counter screen (AID 743218); note: nearly all actives have a fitted effect of over 45% in size
How it was run: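 Viability counter screen in the same wells: CellTiter-Glo luminescence, 30 min room-temperature incubation, measured after the beta-lactamase read. Cells were GeneBLAzer FXR-UAS-bla HEK 293T, compound-treated 16 h at 37C.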

[13] = target: Vitamin D3 receptor (Homo sapiens) (UniProt P11473); experiment: qHTS assay to identify small molecule agonists of the vitamin D receptor (VDR) signaling pathway (AID 743222; calls by dose curve)
Vitamin D3 receptor (Homo sapiens), sequence (P11473 whole entry, looked up): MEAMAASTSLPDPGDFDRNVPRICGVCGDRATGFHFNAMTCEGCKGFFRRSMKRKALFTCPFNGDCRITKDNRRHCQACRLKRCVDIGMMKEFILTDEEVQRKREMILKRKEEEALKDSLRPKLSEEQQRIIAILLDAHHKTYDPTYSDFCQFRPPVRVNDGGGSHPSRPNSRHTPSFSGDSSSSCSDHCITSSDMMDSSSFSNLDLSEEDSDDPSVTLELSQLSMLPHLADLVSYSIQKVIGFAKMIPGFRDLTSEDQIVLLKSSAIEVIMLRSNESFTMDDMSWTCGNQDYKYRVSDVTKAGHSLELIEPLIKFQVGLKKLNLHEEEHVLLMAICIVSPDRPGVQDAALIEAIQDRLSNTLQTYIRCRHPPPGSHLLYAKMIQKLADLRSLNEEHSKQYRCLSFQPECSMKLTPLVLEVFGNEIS
How it was run: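 Agonist mode, beta-lactamase reporter: fluorescence from LiveBLAzer B/G FRET substrate (2 h, room temperature) read after 16 h compound treatment at 37 C of VDR-bla cells, which were pre-incubated 4 h after seeding.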

[14] = target: Vitamin D3 receptor (Homo sapiens) (UniProt P11473); experiment: qHTS assay to identify small molecule antagonists of the vitamin D receptor (VDR) signaling pathway (AID 743223; active = well fitted inhibition curve with a large enough effect in the signal ratio in the repeat runs, not every such curve was filed as active; the % refers to the signal ratio)
How it was run: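 Fluorescence from LiveBLAzer B/G FRET substrate, read after 2 h at room temperature, reflects beta-lactamase reporter activity in VDR-bla cells treated 16 h at 37C with compounds and agonist 1alpha,25-dihydroxyvitamin D3 (3 nM final).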

[15] = target: Peroxisome proliferator-activated receptor gamma (Homo sapiens) (UniProt P37231); experiment: qHTS assay to identify small molecule agonists of the peroxisome proliferator-activated receptor gamma (PPARg) signaling pathway (AID 743094; active = well fitted activation curve with a large enough effect in the signal ratio in the repeat runs, not every such curve was filed as active; the % refers to the signal ratio)
How it was run: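 Agonist activity was taken from a beta-lactamase reporter (FRET substrate, 1 h at room temperature) in HEK293H cells carrying a PPARg UAS-bla construct. Compounds in DMSO were incubated 17 h at 37C after a 5 h cell pre-incubation.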

[16] = target: Peroxisome proliferator-activated receptor delta (Homo sapiens) (UniProt Q03181); experiment: qHTS assay to identify small molecule agonists of the peroxisome proliferator-activated receptor delta (PPARd) signaling pathway (AID 743212; calls by dose curve;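 note: HEK293H cells with PPARd UAS beta-lactamase reporter GeneBLAzer system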)
Peroxisome proliferator-activated receptor delta (Homo sapiens), sequence (Q03181 whole entry, looked up): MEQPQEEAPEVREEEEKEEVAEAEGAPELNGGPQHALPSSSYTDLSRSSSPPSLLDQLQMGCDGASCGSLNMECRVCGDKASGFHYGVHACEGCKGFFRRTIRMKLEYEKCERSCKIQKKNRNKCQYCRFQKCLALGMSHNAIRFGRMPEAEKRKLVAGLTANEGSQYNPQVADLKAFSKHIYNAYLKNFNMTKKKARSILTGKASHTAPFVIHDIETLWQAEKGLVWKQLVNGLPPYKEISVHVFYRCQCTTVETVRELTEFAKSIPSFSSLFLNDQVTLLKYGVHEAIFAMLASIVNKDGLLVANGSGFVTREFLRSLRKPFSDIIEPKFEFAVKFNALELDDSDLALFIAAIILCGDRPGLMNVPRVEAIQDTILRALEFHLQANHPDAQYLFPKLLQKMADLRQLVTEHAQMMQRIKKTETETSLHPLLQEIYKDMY
How it was run: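 Steps: seed PPARd-bla HEK293H cells; incubate 5 h, 37 C, 5% CO2; add compounds in DMSO; incubate, 37 C; add LiveBLAzer B/G FRET substrate; hold 2 h at room temperature; measure fluorescence.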

[17] = target: Peroxisome proliferator-activated receptor delta (Homo sapiens) (UniProt Q03181); experiment: qHTS assay to identify small molecule antagonists of the peroxisome proliferator-activated receptor delta (PPARd) signaling pathway (AID 743215; active = well fitted inhibition curve with a large enough effect in the signal ratio in the repeat runs, not every such curve was filed as active; the % refers to the signal ratio;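 note: cells stimulated with agonist L165041 at 300 nM final during compound exposure; series mostly up to about 62 µM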)
How it was run: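 Agonist L165041 (300 nM final) added with compound to PPARd-bla HEK293H UAS-bla reporter cells; 17 h incubation at 37 C. Read-out: LiveBLAzer FRET substrate, 2 h at room temperature, fluorescence intensity.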

[18] = qHTS assay to identify small molecule antagonists of the farnesoid-X-receptor (FXR) signaling pathway - cell viability counter screen (AID 743221; active = well fitted cell-killing curve with a large enough effect in the repeat runs, not every such curve was filed as active; note: nearly all actives have a fitted effect of over 50% in size)
How it was run: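 Quantitative HTS of the Tox21 10K library run in parallel with the beta-lactamase reporter read. HEK 293T cells carrying a UAS-driven bla reporter got compound and 50 uM CDCA (final) for 16 h; ATP-based luminescence followed.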

[19] = target: Bile acid receptor (Homo sapiens) (UniProt Q96RI1); experiment: qHTS assay to identify small molecule antagonists of the farnesoid-X-receptor (FXR) signaling pathway (AID 743217; active = well fitted inhibition curve with a large enough effect in the signal ratio in the repeat runs, not every such curve was filed as active; the % refers to the signal ratio)
Bile acid receptor (Homo sapiens), sequence (Q96RI1 whole entry, looked up): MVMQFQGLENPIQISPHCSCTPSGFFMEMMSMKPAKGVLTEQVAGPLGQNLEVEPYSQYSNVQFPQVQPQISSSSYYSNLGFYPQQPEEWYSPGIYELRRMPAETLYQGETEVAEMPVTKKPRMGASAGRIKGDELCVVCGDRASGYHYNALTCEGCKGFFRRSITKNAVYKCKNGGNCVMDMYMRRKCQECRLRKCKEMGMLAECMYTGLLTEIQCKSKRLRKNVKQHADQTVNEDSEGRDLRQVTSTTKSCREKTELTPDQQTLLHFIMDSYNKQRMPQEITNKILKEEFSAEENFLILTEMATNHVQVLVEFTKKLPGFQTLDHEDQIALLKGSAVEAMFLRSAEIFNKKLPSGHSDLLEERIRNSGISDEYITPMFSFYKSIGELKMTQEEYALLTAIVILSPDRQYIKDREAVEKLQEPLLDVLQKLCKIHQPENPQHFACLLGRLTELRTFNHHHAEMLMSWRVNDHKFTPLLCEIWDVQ
How it was run: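 Antagonist mode: chenodeoxycholic acid at 50 uM final stimulates a UAS-driven beta-lactamase reporter in HEK 293T FXR-bla cells during 16 h, 37C compound exposure. Read-out is FRET substrate fluorescence after 2 h at room temperature.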

[20] = target: Bile acid receptor (Homo sapiens) (UniProt Q96RI1); experiment: qHTS assay to identify small molecule agonists of the farnesoid-X-receptor (FXR) signaling pathway (AID 743220; active = well fitted activation curve with a large enough effect in the signal ratio in the repeat runs, not every such curve was filed as active; the % refers to the signal ratio)
How it was run: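 FXR-UAS-bla HEK 293T cells carrying a UAS-driven beta-lactamase reporter were plated for 5 h at 37C/5% CO2, then exposed to DMSO-dissolved Tox21 10K compounds for 16 h at 37C. A LiveBLAzer B/G FRET substrate was loaded for 2 h at room temperature before fluorescence reading.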

Measured: Potency

CC1(C)C(=O)N(Cl)C(=O)N1Cl
not listed: [15] | [16] | [17] | [18] | [19] | [20]
inactive: all other assays above

C=CC(C)(C)C
not listed: [4] | [5] | [19] | [20]
inactive: all other assays above

NC(N)=S
not listed: [8] | [9] | [15] | [16] | [17]
inactive: all other assays above

NC(=O)NC(N)=O
not listed: [5] | [8] | [13] | [14] | [15] | [18] | [19] | [20]
inactive: all other assays above

CCCOCC(C)O (stereo not given)
not listed: [15] | [18] | [19] | [20]
inactive: all other assays above

C[n+]1ccn(CCO)c1
not listed: [9] | [15] | [16] | [17] | [19] | [20]
inactive: all other assays above

CCOC(=O)c1ccc(O)cc1
not listed: [4] | [15] | [18]
inactive: all other assays above

CC(=O)Nc1ccc(CC(=O)O)cc1
not listed: [13] | [14] | [15] | [16] | [17] | [19] | [20]
inactive: all other assays above

O=[N+]([O-])c1cc(C(F)(F)F)ccc1Cl
not listed: [13] | [14] | [15] | [16] | [17] | [19] | [20]
inactive: all other assays above

NC(=O)c1ncn([C@@H]2O[C@H](CO)[C@@H](O)[C@H]2O)n1
not listed: [13] | [14] | [15] | [19] | [20]
inactive: all other assays above
